Measured values: PubChem BioAssay AID1159580 (chemical genetic matrix, 2015)
Values joined by “and” are separate entries in the source; they are usually repeats but may differ in a detail not shown here. Equal values may be shown once. The campaign covered roughly 5,500 compounds. About 2,000 (36%) were called active. About 18% were inconclusive and are not listed. Rule as the data show it: active = normalized growth mostly below about 0.91 (no sharp cut-off); inconclusive = no clear call, values can overlap the other calls; inactive = mostly above about 0.92. Some of the results follow.

Assay: chemical genetic growth profiling, strain panel (AID 1159580);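 also: tested at 20 µM; growth read once vehicle control cultures reached saturation at 30 °C; 1 = growth at the plate median or of vehicle wells; lower values mean less growth of the strain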
Conditions: S. cerevisiae deletion strains, growth OD

Measured: normalized growth

CC1=CC(=O)C(C(C)C)=CC1=O
0.468 (active) and 0.942 (inactive): locus YJL095W, strain BCK1, stronger effect = lower value
0.556 (active) and 0.951 (inactive): locus YHR030C, strain SLT2, stronger effect = lower value
active: locus YAL013W, strain DEP1, stronger effect = lower value 0.784 | locus YAL026C, strain drs2, stronger effect = lower value 0.711 | locus YAL030W, strain snc1, stronger effect = lower value 0.914 | locus YBR009C, strain hhf1, stronger effect = lower value 0.488 | locus YBR021W, strain FUR4, stronger effect = lower value 0.827 | locus YCL011C, strain gbp2, stronger effect = lower value 0.375 | locus YCR088W, strain abp1, stronger effect = lower value 0.777 | locus YDL192W, strain arf1, stronger effect = lower value 0.776 | locus YDR101C, strain arx1, stronger effect = lower value 0.87 | locus YDR137W, strain rgp1, stronger effect = lower value 0.665 | locus YDR159W, strain sac3, stronger effect = lower value 0.773 | locus YDR318W, strain mcm21, stronger effect = lower value 0.878 | locus YDR388W, stronger effect = lower value 0.925 | locus YDR392W, strain spt3, stronger effect = lower value 0.455 | locus YDR502C, strain sam2, stronger effect = lower value 0.857 | locus YEL003W, strain gim4, stronger effect = lower value 0.416 | locus YER155C, strain BEM2 (second series), stronger effect = lower value 0.425 | locus YER155C, strain BEM2, stronger effect = lower value 0.871 | locus YER167W, strain BCK2, stronger effect = lower value 0.897 | locus YGL086W, strain mad1, stronger effect = lower value 0.846 | locus YGL227W, strain vid30, stronger effect = lower value 0.217 | locus YGL248W, strain PDE1, stronger effect = lower value 0.849 | locus YGR078C, strain PAC10, stronger effect = lower value 0.547 | locus YGR135W, strain pre9, stronger effect = lower value 0.826 | locus YGR252W, strain gcn5, stronger effect = lower value 0.746 | locus YHR129C, strain ARP1, stronger effect = lower value 0.864 | locus YHR142W, strain chs7, stronger effect = lower value 0.775 | locus YHR200W, strain rpn10, stronger effect = lower value 0.911 | locus YIL066C, strain RNR3, stronger effect = lower value 0.828 | locus YIL125W, strain kgd1, stronger effect = lower value 0.926 | locus YIR030C, strain dcg1, stronger effect = lower value 0.9 | locus YJL129C, strain trk1, stronger effect = lower value 0.65 | locus YJL164C, strain tpk1, stronger effect = lower value 0.785 | locus YJL166W, strain qcr8, stronger effect = lower value 0.415 | locus YJR043C, strain POL32, stronger effect = lower value 0.79
inactive: locus YAL021C, strain ccr4, stronger effect = lower value 0.91 | locus YBL061C, strain skt5, stronger effect = lower value 0.992 | locus YBR023C, strain chs3, stronger effect = lower value 0.997 | locus YBR171W, strain sec66, stronger effect = lower value 0.996 | locus YBR229C, strain ROT2, stronger effect = lower value 0.984 | locus YBR231C, strain swc5, stronger effect = lower value 0.956 | locus YBR279W, strain paf1, stronger effect = lower value 0.98 | locus YCL016C, strain dcc1, stronger effect = lower value 0.984 | locus YCL029C, strain bik1, stronger effect = lower value 0.926 | locus YCL061C, strain MRC1, stronger effect = lower value 0.966 | locus YCL069W, strain vba3, stronger effect = lower value 0.993 | locus YDL005C, strain med2, stronger effect = lower value 0.974 | locus YDL035C, strain GPR1, stronger effect = lower value 0.859 | locus YDL040C, strain nat1, stronger effect = lower value 0.996 | locus YDL074C, strain BRE1, stronger effect = lower value 0.797 | locus YDL101C, strain DUN1, stronger effect = lower value 0.954 | locus YDL185W, strain tfp1, stronger effect = lower value 0.935 | locus YDR001C, strain nth1, stronger effect = lower value 1 | locus YDR069C, strain doa4, stronger effect = lower value 0.988 | locus YDR162C, strain NBP2, stronger effect = lower value 0.858 | locus YDR195W, strain ref2 1.03 | locus YDR297W, strain sur2, stronger effect = lower value 0.989 | locus YDR335W, strain msn5, stronger effect = lower value 0.998 | locus YEL037C, strain rad23, stronger effect = lower value 0.996 | locus YEL061C, strain CIN8 (second series), stronger effect = lower value 0.917 | locus YER015W, strain faa2, stronger effect = lower value 0.989 | locus YER016W, strain bim1, stronger effect = lower value 1.01 | locus YER110C, stronger effect = lower value 0.922 | locus YER111C, strain swi4, stronger effect = lower value 0.994 | locus YFR010W, strain ubp6, stronger effect = lower value 0.93 | locus YGL078C, strain dbp3, stronger effect = lower value 0.932 | locus YGL167C, strain pmr1, stronger effect = lower value 0.996 | locus YGL173C, strain kem1, stronger effect = lower value 0.947 | locus YGL240W, strain doc1, stronger effect = lower value 0.938 | locus YGL253W, strain hxk2, stronger effect = lower value 0.956 | locus YHR013C, strain ard1, stronger effect = lower value 0.995 | locus YHR027C, strain rpn1, stronger effect = lower value 0.996 | locus YHR079C, strain IRE1 (second series), stronger effect = lower value 0.935 | locus YHR079C, strain IRE1, stronger effect = lower value 0.941 | locus YHR094C, strain hxt1, stronger effect = lower value 0.949 | locus YIL073C, strain SPO22, stronger effect = lower value 0.765 | locus YJL092W, strain hpr5, stronger effect = lower value 0.989 | locus YJL095W, strain BCK1 (second series), stronger effect = lower value 0.928 | locus YJL115W, strain asf1, stronger effect = lower value 0.981 | locus YJL134W, strain LCB3, stronger effect = lower value 0.982 | locus YJL154C, strain vps35, stronger effect = lower value 0.989 | locus YJL168C, strain set2, stronger effect = lower value 0.942 | locus YJL187C, strain SWE1 (second series), stronger effect = lower value 0.931 | locus YJL187C, strain SWE1, stronger effect = lower value 0.974
